According to PubChem BioAssay (Tox21):
Inconclusive results are not listed. Active and inactive are the calls of the source. Calls follow the shape of the dose curve; as a rule, active = well fitted curve in the direction sought with a large enough effect in the repeat runs; inconclusive = weak or mixed curves; inactive = no such curve, though single readings can be large; an effect the other way counts as inactive or inconclusive.

Assays:
[1] = qHTS RealTime-Glo MT Cell Viability Assay in HEK293 cells - 40 hour (AID 1224874); details: RealTime-Glo luminescence; max response: active compounds read low; also: nearly all actives have a fitted effect of over 50% in size
Outline: (§1)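 600 HEK293 cells per well, dispensed already mixed with RealTime-Glo MT reagents. Compound dosing came 5 h later. The same wells were read for luminescence at 0, 8, 16, 24, 32 and 40 h of exposure at 37 C.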

[2] = A CellTox Green Cytotoxicity Assay to monitor cytotoxicity in HEK293 cells - 24 hour (AID 1224875); also: series mostly up to about 77 µM; nearly all actives have a fitted effect of over 45% in size
Outline: (§2)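 Dead-cell fluorescence measured kinetically: asymmetric cyanine dye, HEK293, 600 cells/well, 5 h settle, 23 nL cpd/DMSO, 37 C, reads 0–40 h every 8 h.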

[3] = qHTS RealTime-Glo MT Cell Viability Assay in HepG2 cells - 32 hour (AID 1224877); also: nearly all actives have a fitted effect of over 55% in size
Outline: (§3)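 HepG2 cells (600/well) were dispensed with RealTime-Glo reagents, incubated 5 h at 37 °C, then treated with compounds in DMSO for up to 40 h. Nonlytic NanoLuc luminescence reflecting viable cells was read at each stated time point.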

[4] = qHTS RealTime-Glo MT Cell Viability Assay in HEK293 cells - 0 hour (AID 1224880); also: nearly all actives have a fitted effect of over 45% in size; also: potency is read from the fitted curve at half-maximal effect
Outline: as §1

[5] = A CellTox Green Cytotoxicity Assay to monitor cytotoxicity in HEK293 cells - 32 hour (AID 1224881); also: nearly all actives have a fitted effect of over 40% in size
Outline: as §2

[6] = A CellTox Green Cytotoxicity Assay to monitor cytotoxicity in HepG2 cells - 0 hour (AID 1224882); also: nearly all actives have a fitted effect of over 35% in size; also: potency is read from the fitted curve at half-maximal effect
Outline: (§4)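 First, HepG2 cells (600/well) mixed with reagent were plated; second, after 5 h at 37 C they received compounds via pintool; third, fluorescence was measured at 0 h through 40 h at 8 h intervals.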

[7] = A CellTox Green Cytotoxicity Assay to monitor cytotoxicity in HEK293 cells - 8 hour (AID 1224884); also: nearly all actives have a fitted effect of over 35% in size
Outline: as §2

[8] = qHTS RealTime-Glo MT Cell Viability Assay in HepG2 cells - 16 hour (AID 1224885); also: nearly all actives have a fitted effect of over 50% in size
Outline: as §3

[9] = qHTS RealTime-Glo MT Cell Viability Assay in HEK293 cells - 24 hour (AID 1224886); also: top concentration of the series differs between compounds; nearly all actives have a fitted effect of over 50% in size
Outline: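 HEK293 cells seeded with NanoLuc/prosubstrate reagent, rested 5 h at 37 C, then dosed and kept at 37 C up to 40 h. Nonlytic real-time luminescence from viable cells read at 0, 8, 16, 24, 32 and 40 h.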

[10] = qHTS RealTime-Glo MT Cell Viability Assay in HEK293 cells - 8 hour (AID 1224887); also: top concentration of the series differs between compounds; nearly all actives have a fitted effect of over 50% in size
Outline: as §1

[11] = A CellTox Green Cytotoxicity Assay to monitor cytotoxicity in HEK293 cells - 16 hour (AID 1224888); also: nearly all actives have a fitted effect of over 35% in size
Outline: as §2

[12] = qHTS RealTime-Glo MT Cell Viability Assay in HepG2 cells - 0 hour (AID 1224889); also: nearly all actives have a fitted effect of over 50% in size; also: potency is read from the fitted curve at half-maximal effect
Outline: as §3

[13] = qHTS assay to identify small molecule antagonists of the estrogen receptor alpha (ER-alpha) signaling pathway using the BG1 cell line in the presence of 0.1 nM 17-beta-estradiol - cell viability counter screen (AID 1259241); also: nearly all actives have a fitted effect of over 40% in size
Outline: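 Measures cytotoxicity alongside the ER-alpha antagonist readout: VM7Luc4E2 cells, charcoal-stripped serum, 0.1 nM 17beta-estradiol final, 22 hr compound incubation at 37C, CellTiter-Fluor fluorescence.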

[14] = qHTS assay to identify small molecule antagonists of the androgen receptor (AR) signaling pathway using the MDA cell line in the presence of 0.5 nM R1881 - cell viability counter screen (AID 1259242); also: nearly all actives have a fitted effect of over 45% in size
Outline: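 qHTS format. MDA-kb2 (MMTV-luc, AR/GR responsive) + cpd + 0.5 nM R1881 final, 16 hr 37C/0% CO2 → CellTiter-Fluor 30 min → fluorescence intensity.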

[15] = biological target: Androgen receptor (Homo sapiens) (UniProt P10275); experiment: qHTS assay to identify small molecule antagonists of the androgen receptor (AR) signaling pathway using the MDA cell line in the presence of 0.5 nM R1881 (AID 1259243); also: nearly all actives have a fitted effect of over 50% in size
Chain of Androgen receptor (Homo sapiens) (P10275 whole entry, looked up): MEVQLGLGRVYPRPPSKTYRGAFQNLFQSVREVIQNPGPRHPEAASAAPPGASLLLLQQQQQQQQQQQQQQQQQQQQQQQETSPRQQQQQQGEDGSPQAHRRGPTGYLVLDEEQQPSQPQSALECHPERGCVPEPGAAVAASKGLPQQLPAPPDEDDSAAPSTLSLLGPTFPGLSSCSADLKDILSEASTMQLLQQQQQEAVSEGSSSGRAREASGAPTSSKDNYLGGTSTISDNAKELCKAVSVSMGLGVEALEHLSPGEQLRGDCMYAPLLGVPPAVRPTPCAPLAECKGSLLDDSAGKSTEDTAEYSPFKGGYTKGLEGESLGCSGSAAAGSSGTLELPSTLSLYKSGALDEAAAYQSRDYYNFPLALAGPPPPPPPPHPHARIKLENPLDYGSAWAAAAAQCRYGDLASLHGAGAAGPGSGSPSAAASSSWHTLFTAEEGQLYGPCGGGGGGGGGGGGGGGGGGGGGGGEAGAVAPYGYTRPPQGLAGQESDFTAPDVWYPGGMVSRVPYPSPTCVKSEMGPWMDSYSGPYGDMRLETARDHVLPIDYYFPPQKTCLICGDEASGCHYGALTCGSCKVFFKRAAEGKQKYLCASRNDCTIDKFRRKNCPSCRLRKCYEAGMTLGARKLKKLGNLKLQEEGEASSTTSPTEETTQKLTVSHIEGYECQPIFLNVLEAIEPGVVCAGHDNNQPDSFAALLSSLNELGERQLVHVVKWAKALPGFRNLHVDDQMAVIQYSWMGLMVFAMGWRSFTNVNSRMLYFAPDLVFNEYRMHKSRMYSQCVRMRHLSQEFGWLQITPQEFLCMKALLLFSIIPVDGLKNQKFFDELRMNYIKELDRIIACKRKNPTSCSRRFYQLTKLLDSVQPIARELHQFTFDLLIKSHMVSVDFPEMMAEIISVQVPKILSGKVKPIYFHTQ
Outline: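 Antagonist mode quantitative HTS in MDA-kb2 MMTV-luciferase cells, agonist R1881 at 0.5 nM final, 16 hr exposure at 37C and 0% CO2, luminescent detection.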

[16] = A CellTox Green Cytotoxicity Assay to monitor cytotoxicity in HepG2 cells - 16 hour (AID 1224876); also: nearly all actives have a fitted effect of over 45% in size
Outline: as §4

[17] = A CellTox Green Cytotoxicity Assay to monitor cytotoxicity in HepG2 cells - 24 hour (AID 1224878); also: nearly all actives have a fitted effect of over 45% in size
Outline: as §4

[18] = A CellTox Green Cytotoxicity Assay to monitor cytotoxicity in HepG2 cells - 40 hour (AID 1224879); also: nearly all actives have a fitted effect of over 40% in size; also: potency is read from the fitted curve at half-maximal effect
Outline: as §4

[19] = A CellTox Green Cytotoxicity Assay to monitor cytotoxicity in HepG2 cells - 32 hour (AID 1224883); also: nearly all actives have a fitted effect of over 50% in size
Outline: as §4

[20] = A CellTox Green Cytotoxicity Assay to monitor cytotoxicity in HepG2 cells - 8 hour (AID 1224890); also: nearly all actives have a fitted effect of over 45% in size
Outline: as §4
% is scaled to controls: 0 for no effect and ±100 for the full control effect.

O=C(O)[C@@H]1[C@H]2C[C@H]3c4[nH]c5ccccc5c4CCN3C[C@@H]2CC[C@@H]1O
inactive: max response [1] 1.89% | Potency [2] | Potency [3] | Potency [4] | Potency [5] | Potency [7] | Potency [8] | Potency [9] | Potency [10] | Potency [11] | Potency [12] | Potency [13] | Potency [14] | Potency [15]
active: Potency [6] 10.7 µM

O=C(O)Cc1sc(-c2ccccc2)nc1-c1ccc(Cl)cc1
inactive: max response [1] 0.938% | Potency [2] | Potency [16] | Potency [3] | Potency [17] | Potency [18] | Potency [5] | Potency [6] | Potency [19] | Potency [7] | Potency [8] | Potency [9] | Potency [10] | Potency [11] | Potency [12] | Potency [20] | Potency [13] | Potency [14] | Potency [15]

Cc1cccc(OCCOc2cccc(C)c2)c1
inactive: max response [1] -15.5% | Potency [2] | Potency [3] | Potency [4] | Potency [5] | Potency [6] | Potency [7] | Potency [8] | Potency [9] | Potency [10] | Potency [11] | Potency [12] | Potency [20] | Potency [13] | Potency [14]

CCCCCCCCCO
inactive: max response [1] 18.9% | Potency [2] | Potency [16] | Potency [3] | Potency [17] | Potency [18] | Potency [5] | Potency [6] | Potency [19] | Potency [7] | Potency [8] | Potency [9] | Potency [10] | Potency [11] | Potency [12] | Potency [20] | Potency [13] | Potency [14]

CC(C)(C)c1ccc(OCC2CO2)cc1 (configuration not stated)
inactive: max response [1] -5.37% | Potency [16] | Potency [3] | Potency [17] | Potency [18] | Potency [4] | Potency [6] | Potency [19] | Potency [7] | Potency [8] | Potency [9] | Potency [10] | Potency [12] | Potency [20] | Potency [13] | Potency [14]

O=C(NS(=O)(=O)/C=C/c1cccs1)c1ccc(F)cc1Br
inactive: Potency [2] | Potency [16] | Potency [3] | Potency [17] | Potency [18] | Potency [5] | Potency [6] | Potency [19] | Potency [7] | Potency [8] | Potency [9] | Potency [10] | Potency [11] | Potency [20] | Potency [13] | Potency [14] | Potency [15]
active: Potency [4] 19.5 µM | Potency [12] 15.5 µM

CCCCC(CC)COCCCN (configuration not stated)
inactive: Potency [2] | Potency [16] | Potency [3] | Potency [17] | Potency [18] | Potency [4] | Potency [5] | Potency [6] | Potency [19] | Potency [7] | Potency [8] | Potency [10] | Potency [11] | Potency [12] | Potency [20] | Potency [13] | Potency [14]

Cc1ccc2c(ccc3ccccc32)c1
inactive: Potency [2] | Potency [16] | Potency [3] | Potency [17] | Potency [18] | Potency [4] | Potency [5] | Potency [6] | Potency [19] | Potency [7] | Potency [8] | Potency [9] | Potency [10] | Potency [11] | Potency [12] | Potency [20] | Potency [13] | Potency [14]

CN(c1nccc(=O)[nH]1)C1CCN(c2nc3ccccc3n2Cc2ccc(F)cc2)CC1
inactive: Potency [2] | Potency [16] | Potency [3] | Potency [17] | Potency [18] | Potency [4] | Potency [5] | Potency [6] | Potency [19] | Potency [7] | Potency [8] | Potency [11] | Potency [12] | Potency [20] | Potency [13] | Potency [14]

Nc1ccc(C(=O)N2CC3CC(CN(Cc4ccccc4)C3)C2)cc1
inactive: Potency [2] | Potency [16] | Potency [3] | Potency [17] | Potency [18] | Potency [4] | Potency [5] | Potency [6] | Potency [19] | Potency [7] | Potency [8] | Potency [9] | Potency [10] | Potency [11] | Potency [12] | Potency [20] | Potency [13] | Potency [14]

C=C(C)C(=O)OCCN(C)C
inactive: Potency [2] | Potency [16] | Potency [3] | Potency [17] | Potency [18] | Potency [4] | Potency [5] | Potency [6] | Potency [19] | Potency [7] | Potency [8] | Potency [9] | Potency [10] | Potency [11] | Potency [12] | Potency [20] | Potency [13] | Potency [14]

C[Si](C)O[Si](C)(C)O[Si](C)(C)O[Si](C)C
inactive: Potency [2] | Potency [16] | Potency [3] | Potency [17] | Potency [18] | Potency [4] | Potency [5] | Potency [6] | Potency [19] | Potency [7] | Potency [8] | Potency [9] | Potency [10] | Potency [11] | Potency [12] | Potency [20] | Potency [13] | Potency [14]

CCCCOc1cc(C(=O)OCCN(CC)CC)ccc1N
inactive: max response [1] -18% | Potency [3] | Potency [4] | Potency [8] | Potency [9] | Potency [10] | Potency [11] | Potency [12] | Potency [13] | Potency [14]

Cn1c(N)nc2nc[nH]c2c1=O
active: Potency [18] 21.6 µM
inactive: Potency [2] | Potency [16] | Potency [3] | Potency [17] | Potency [4] | Potency [5] | Potency [6] | Potency [19] | Potency [7] | Potency [8] | Potency [10] | Potency [11] | Potency [12] | Potency [20] | Potency [13] | Potency [14]

CCCC(=O)OCC
inactive: Potency [2] | Potency [16] | Potency [3] | Potency [17] | Potency [18] | Potency [4] | Potency [5] | Potency [6] | Potency [19] | Potency [7] | Potency [8] | Potency [9] | Potency [10] | Potency [11] | Potency [12] | Potency [20] | Potency [13] | Potency [14]
